Assay results taken from publication PMC5540273 (PLoS ONE, 2017).

system: T1, GRK2; details: concentration: 1 μM, replicates: in singlicate; n = 1
T1 construct: gene ADRBK1
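Note: KINOMEscan kinase panel screen.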

Row | SMILES | %Inh [%]
1 | CCCCc1nn2ncccc2c1-c1ccnc(Nc2ccc(N3CCN(C)CC3)cc2)n1 [GW684941] | 0
2 | CC(C)c1nc(-c2cccc(NS(=O)(=O)c3c(F)cccc3F)c2F)c(-c2ccnc(Nc3ccc(N4CCOCC4)nc3)n2)s1 [GSK2008607] | 0
3 | NCCCC(NC(=O)c1cc(Br)c(-c2ccnc3[nH]ccc23)s1)c1ccccc1.O=C(O)C(F)(F)F.O=C(O)C(F)(F)F (centres unmarked) [GSK1287544] | 75
4 | CN(C)S(=O)(=O)c1cc(-c2ccc3nccc(-c4cccc(S(N)(=O)=O)c4)c3c2)cnc1N [GSK1669921] | 0

system: T2, GRK3; details: concentration: 1 μM, replicates: in singlicate; n = 1
T2 construct: gene ADRBK2

Row | SMILES | %Inh [%]
5 | Nc1ncc(-c2cccnc2)c2scc(-c3ccc4c(c3)CCN4C(=O)Cc3ccccc3)c12 [GSK683281] | 0
6 | c1ccc(Oc2ccc(Nc3ccnc4cc(-c5ccc(CNCCN6CCOCC6)o5)ccc34)cc2)nc1 [GW567145] | 48
7 | Cl.Cl.NCC(NCc1ccc(-c2ccnc3[nH]ccc23)s1)c1ccccc1 (centres unmarked) [GSK1321565] | 37
8 | CCn1c(-c2nonc2N)nc2c(C#CC(C)(C)O)nc(OC[C@H](N)c3ccccc3)cc21 [GSK943949] | 0
9 | O=C(Nc1cccc(-c2nn3ncccc3c2-c2ccnc(Nc3ccccc3)n2)c1)c1c(F)cccc1F [GSK198271] | 0
10 | CCS(=O)(=O)c1ccc(OC)c(Nc2nccc(-c3c(-c4cccc(NC(=O)c5c(F)cccc5F)c4)nn4ncccc34)n2)c1 [GSK326180] | 17
11 | C[C@@H](Oc1cc(-n2cnc3cc(-c4ccnc(NCCS(C)(=O)=O)c4)ccc32)sc1C(N)=O)c1ccccc1Cl [GSK907232] | 39
12 | Oc1cc(Nc2ccnc3cc(I)ccc23)ccc1F [GW552771] | 65
13 | Nc1ncc(-c2ccc3nccc(-c4ccncc4)c3c2)cc1S(=O)(=O)N1CCOCC1 [GSK1627798] | 17
14 | Cl.Cl.NCC(C(=O)Nc1cc(Br)c(-c2ccnc3[nH]ccc23)s1)c1ccccc1 (centres unmarked) [GSK1269851] | 62
15 | COc1ccc(Nc2nccc(N3CCC(NC(=O)Nc4cccc(OC)c4)C3)n2)cc1 (centres unmarked) [GSK1379742] | 22
16 | Cc1cccc(NC(=O)Nc2ccc(Oc3ncnc4ccn(C)c34)cc2)c1 | 0
17 | O=C(Nc1ccccc1F)NC1CCN(c2ccnc(Nc3ccc(F)cc3)n2)CC1 [GSK1379800] | 0
18 | COc1cccc(C2=C(Nc3ccc(Cl)c(C(=O)O)c3)C(=O)NC2=O)c1 [SB-390769] | 59
19 | O=c1[nH]cc(-c2ccc(N3CCOCC3)cc2)c2sc(-c3cn[nH]c3)cc12 [GSK2276055] | 0
20 | COc1ccc(Nc2nccc(NCCNC(=O)c3cc4ccccc4s3)n2)cc1 [GSK1379896] | 0
21 | O=C(Nc1cccc(-c2nn3ccccc3c2-c2ccnc(Nc3cccc(C(F)(F)F)c3)n2)c1)c1c(F)cccc1F [GSK292658] | 0
22 | COc1cccc(-c2ccc3c(NC(=O)C4CC4)n[nH]c3n2)c1 [SB-710903] | 75
23 | Cc1cccc(Nc2nc(N[C@H]3CCNC3)ncc2C(N)=O)c1.Cl [GSK2197149] | 0
24 | Fc1ccc(-c2ncn(C3CCNCC3)c2-c2ccnc(Oc3ccc(-c4ccccc4)cc3)n2)cc1 [SB-245391] | 22
25 | O=C(NC1CCN(c2ccnc(Nc3ccc(F)cc3)n2)C1)c1cc2ccccc2s1 (centres unmarked) [GSK1379716] | 33
26 | COc1cccc(C(=O)Nc2cccc(Oc3ccc4nc(NC(=O)C5CC5)cn4n3)c2)c1 | 0
27 | Cl.NC(=O)c1cccc(Nc2nccc(Nc3ccc(Oc4c(Cl)cccc4Cl)c(Cl)c3)n2)c1 [GW659009] | 39
28 | O=C(Nc1n[nH]c2cc(-c3ccoc3)ccc12)C1CC1 [SB-738481] | 0
29 | Cl.c1ccc(-c2ccc3c(Nc4ccc5[nH]ccc5c4)ccnc3c2)nc1 [GW440138] | 50
30 | COc1ccc(-c2coc3ccc(-c4nnc(SCc5ccc(OC)c(C(F)(F)F)c5)o4)cc23)cc1 | 0
31 | COc1cc2c(cc1OCCN1CCNCC1)ncc1c3ccc(C#N)cc3[nH]c21 | 34
32 | CN(c1ccc(NC(=O)Nc2cc(C(F)(F)F)ccc2F)cc1)c1ccnc(Nc2ccc(S(N)(=O)=O)cc2)n1 [GW809893] | 0
